Test results taken from PubChem BioAssay (Tox21).
Results filed as inconclusive are left out. Active and inactive are the calls of the source. Unless noted, the call rests on the fitted dose curve; in most records, active means well fitted curve in the direction sought with a large enough effect in the repeat runs; inconclusive means weak or mixed curves; inactive means no such curve, though single readings can be large; an effect the other way counts as inactive or inconclusive.

Legend:
[1] = qHTS assay for small molecules that induce genotoxicity in human embryonic kidney cells expressing luciferase-tagged ATAD5 (AID 651632); further: nearly all actives have a fitted effect of over 15% in size
Outline: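 Luminescence read-out: after 16 hr compound exposure at 37C, ATAD5-luciferase HEK293T cells received Amplite, 30 min RT, then CCD imaging. A rise in signal marks genotoxic stress.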

[2] = qHTS assay for small molecule agonists of the p53 signaling pathway - cell viability (AID 651633; calls by dose curve; further: nearly all actives have a fitted effect of over 30% in size; further: potency means the concentration at half of the fitted maximal effect)
Outline: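 Viability counter-read: CellTiter-Glo luminescence (30 min, room temperature) in the same p53RE-bla plates. These plates had been exposed to compounds for 16 h at 37 C.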

[3] = qHTS assay for small molecules that induce genotoxicity in human embryonic kidney cells expressing luciferase-tagged ATAD5 - cell viability (AID 651634; calls by dose curve; further: nearly all actives have a fitted effect of over 25% in size; further: potency means the concentration at half of the fitted maximal effect)
Outline: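 HEK293T ATAD5-luc cells, 2,000/well; compound 15.5 hr, 37C/5% CO2; CellTiter-Fluor 30 min, 37C; fluorescence read.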

[4] = qHTS assay for small molecule disruptors of the mitochondrial membrane potential - cell viability (AID 720634; calls by dose curve;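 further: human HepG2 liver cancer cells; series mostly up to about 83 µM; nearly all actives have a fitted effect of over 20% in size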)
Outline: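 Luminescence from CellTiter-Glo (ATP content) gave viability in HepG2 cells, read in the same wells as the MMP dye assay after 1 hr compound exposure at 37 C.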

[5] = qHTS assay for small molecule disruptors of the mitochondrial membrane potential (AID 720635); further: potency means the concentration at half of the fitted maximal effect
Outline: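 Mitochondrial membrane potential tracked with Mito-MPS dye, red aggregates (ex 540/em 590 nm) against green monomers (ex 490/em 535 nm). Compound treatment 1 hr at 37C, dye 30 min in HepG2.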

[6] = qHTS assay to test for compound auto fluorescence at 590 nm (red) in HepG2 cells (AID 720674)
Outline: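 We screened compounds on adherent HepG2 cells, incubating them for an hour at 37 C in 5% CO2 before reading emission at 590 nm under 540 nm excitation; values reflect equivalence to Rose Bengal sodium fluorescence.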

[7] = qHTS assay to test for compound auto fluorescence at 535 nm (green) in HepG2 cells (AID 720675)
[8] = qHTS assay to test for compound auto fluorescence at 460 nm (blue) in HEK293 cells (AID 720678)
Outline: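 Blue-channel (Ex/Em 405/460 nm) intensity measured in HEK293 cultures after overnight compound exposure at 37C; signal expressed relative to triamterene. Cells plated 2,000 per well in 10% dialyzed FBS medium and allowed 4-5 hr to attach.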

[9] = qHTS assay to test for compound auto fluorescence at 590 nm (red) in HEK293 cells (AID 720679)
Outline: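 Red-channel autofluorescence (Ex/Em 540/590 nm; Rose Bengal sodium reference) was measured after overnight 37C, 5% CO2 exposure of attached HEK293 cells, 2,000 per well in medium with 10% dialyzed FBS.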

[10] = qHTS assay to test for compound auto fluorescence at 535 nm (green) in HEK293 cells (AID 720680)
[11] = qHTS assay to test for compound auto fluorescence at 460 nm (blue) in HEK293 cell free culture (AID 720681)
Outline: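 Blue fluorescence (Ex 405/Em 460 nm, triamterene-equivalent) was read immediately after pin transfer of compound or DMSO into medium (DMEM, 10% FBS) without cells.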

[12] = qHTS assay to test for compound auto fluorescence at 535 nm (green) in HEK293 cell free culture (AID 720682)
Outline: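 Cell-free medium (DMEM, 10% FBS) receives compound or DMSO by pintool. Plate read directly at Ex 485/Em 535 nm. Signal converted to fluorescein equivalency.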

[13] = qHTS assay to test for compound auto fluorescence at 590 nm (red) in HEK293 cell free culture (AID 720683)
Outline: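 Red-channel autofluorescence of compounds in culture medium (DMEM, 10% FBS), no cells, measured at 540/590 nm. Rose Bengal sodium is the reference fluorophore for equivalence.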

[14] = qHTS assay to test for compound auto fluorescence at 590 nm (red) in HepG2 cell free culture (AID 720684)
Outline: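 No cells present: MEM + 10% FBS only. Compound pinned in, red label read (540/590 nm). Activity = fluorescence equivalent to Rose Bengal sodium.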

[15] = qHTS assay to test for compound auto fluorescence at 460 nm (blue) in HepG2 cell free culture (AID 720685)
Outline: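 Cell-free plates of MEM plus 10% FBS received 23 nL compound or DMSO vehicle; blue-channel (405/460 nm) intensity scored against triamterene as reference fluorophore.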

[16] = qHTS assay to test for compound auto fluorescence at 535 nm (green) in HepG2 cell free culture (AID 720686)
[17] = qHTS assay to test for compound auto fluorescence at 460 nm (blue) in HepG2 cells (AID 720687)
Outline: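 Blue-channel autofluorescence (Ex/Em 405/460 nm, triamterene-equivalent) was measured after 1 hr compound exposure at 37 C, 5% CO2. Cells were HepG2, plated overnight at 37 C in MEM plus 10% FBS.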

[18] = qHTS assay for small molecule agonists of the p53 signaling pathway (AID 651631; calls by dose curve; further: nearly all actives have a fitted effect of over 15% in size; further: potency means the concentration at half of the fitted maximal effect)
Outline: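 p53RE-bla HCT-116 cells; compounds 16 h, 37 °C; LiveBLAzer B/G FRET substrate 2 h RT; fluorescence intensity read-out, qHTS format.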

[19] = target: Glucocorticoid receptor (Homo sapiens) (UniProt P04150); assay: qHTS assay to identify small molecule agonists of the glucocorticoid receptor (GR) signaling pathway (AID 720691; active means well fitted activation curve with a large enough effect in the signal ratio in the repeat runs, not every such curve was filed as active; the % refers to the signal ratio)
Chain of Glucocorticoid receptor (Homo sapiens) (P04150 whole entry, looked up): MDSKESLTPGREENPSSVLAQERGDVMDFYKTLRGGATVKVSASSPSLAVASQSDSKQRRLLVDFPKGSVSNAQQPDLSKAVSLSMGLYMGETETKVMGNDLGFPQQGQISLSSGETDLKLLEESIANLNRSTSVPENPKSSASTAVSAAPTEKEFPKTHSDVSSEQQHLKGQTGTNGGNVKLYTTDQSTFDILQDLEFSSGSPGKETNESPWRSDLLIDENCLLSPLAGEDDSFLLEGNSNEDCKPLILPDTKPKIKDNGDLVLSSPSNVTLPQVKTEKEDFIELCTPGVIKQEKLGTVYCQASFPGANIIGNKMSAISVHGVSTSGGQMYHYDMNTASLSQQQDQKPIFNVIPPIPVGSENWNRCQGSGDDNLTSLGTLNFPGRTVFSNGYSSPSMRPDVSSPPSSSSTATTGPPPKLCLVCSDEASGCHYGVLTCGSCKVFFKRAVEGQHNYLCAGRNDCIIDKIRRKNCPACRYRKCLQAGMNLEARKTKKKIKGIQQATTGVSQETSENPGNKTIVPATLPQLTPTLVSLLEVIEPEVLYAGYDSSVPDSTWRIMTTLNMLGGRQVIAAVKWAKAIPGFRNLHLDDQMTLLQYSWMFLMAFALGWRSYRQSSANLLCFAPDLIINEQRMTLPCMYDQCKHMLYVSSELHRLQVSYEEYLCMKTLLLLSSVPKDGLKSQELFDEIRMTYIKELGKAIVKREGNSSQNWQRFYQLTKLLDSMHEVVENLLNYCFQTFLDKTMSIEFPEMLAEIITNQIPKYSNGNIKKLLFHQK
Outline: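 HeLa GR-bla reporter line; cells pre-incubated 4 h, compound in DMSO 18 h at 37 C; LiveBLAzer B/G FRET substrate 2 h RT; fluorescence intensity read-out.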

[20] = target: Glucocorticoid receptor (Homo sapiens) (UniProt P04150); assay: qHTS assay to identify small molecule antagonists of the glucocorticoid receptor (GR) signaling pathway (AID 720692; active means well fitted inhibition curve with a large enough effect in the signal ratio in the repeat runs, not every such curve was filed as active; the % refers to the signal ratio; further: potency means the concentration at half of the fitted maximal effect)
Outline: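 Read-out: beta-lactamase FRET substrate fluorescence, 2 h at room temperature, in HeLa cells stably carrying a GRE-driven bla reporter. Compounds were co-incubated with 5 nM dexamethasone agonist (final) for 18 h at 37 C.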
On the % scale 0 is the no-effect control and ±100 the full control effect.

C/C(C=O)=C\c1ccccc1
inactive: Potency [1] | Potency [2] | Potency [3] | outcome [4] | Potency [5] | outcome [6] | outcome [7] | Potency [8] | outcome [9] | outcome [10] | Potency [11] | outcome [12] | outcome [13] | outcome [14] | Potency [15] | outcome [16] | Potency [17]

O=c1[nH][nH]c(=O)c2cc([N+](=O)[O-])ccc12
inactive: Potency [18] | Potency [1] | Potency [2] | outcome [4] | outcome [6] | outcome [7] | Potency [8] | outcome [10] | Potency [11] | outcome [12] | outcome [13] | outcome [14] | Potency [15] | outcome [16] | Potency [17] | Potency [19] | Potency [20]

CC(=O)OCCC(C)CC(C)(C)C (configuration not stated)
inactive: Potency [1] | Potency [2] | Potency [3] | outcome [4] | Potency [5] | outcome [6] | outcome [7] | Potency [8] | outcome [9] | outcome [10] | Potency [11] | outcome [12] | outcome [13] | outcome [14] | Potency [15] | outcome [16] | Potency [17] | Potency [19]

COc1ccc2nc(S(=O)Cc3ncc(C)c(OC)c3C)[nH]c2c1 (configuration not stated)
inactive: Potency [1] | Potency [2] | Potency [3] | outcome [4] | Potency [5] | outcome [6] | outcome [7] | Potency [8] | outcome [9] | outcome [10] | Potency [11] | outcome [12] | outcome [13] | outcome [14] | Potency [15] | outcome [16] | Potency [17]

CCCCCC
inactive: Potency [18] | Potency [2] | Potency [3] | outcome [4] | outcome [6] | outcome [7] | Potency [8] | outcome [9] | Potency [11] | outcome [12] | outcome [13] | outcome [14] | Potency [15] | outcome [16] | Potency [17] | Potency [19] | Potency [20]

O=C(O)CCC(=O)c1ccc(-c2ccccc2)cc1
inactive: Potency [18] | Potency [1] | Potency [2] | fluorescence, relative to Rose Bengal [6] 0.795% [at 18.6 µM] | fluorescence, % of fluorescein control [7] 0.0165% [at 18.6 µM] | fluorescence, % of triamterene [8] -0.239% [at 18.6 µM] | fluorescence, % of fluorescein [10] -0.008% [at 18.6 µM] | fluorescence, % of fluorescent control [11] 0.0648% [at 18.6 µM] | activity change [12] 0.0155% [at 18.6 µM] | fluorescence, % of fluorescent control [13] 0.387% [at 18.6 µM] | fluorescence, % of Rose Bengal [14] -0.0571% [at 18.6 µM] | fluorescence, % of fluorescent control [15] -0.0525% [at 18.6 µM] | fluorescence, % of fluorescein control [16] -0.127% [at 18.6 µM] | fluorescence, % of fluorescent control [17] -0.0799% [at 18.6 µM] | Potency [19] | Potency [20]

CC(=O)C(=O)CC(C)C
inactive: Potency [1] | Potency [2] | Potency [3] | outcome [4] | Potency [5] | outcome [6] | outcome [7] | Potency [8] | outcome [9] | outcome [10] | Potency [11] | outcome [12] | outcome [13] | outcome [14] | Potency [15] | outcome [16] | Potency [17] | Potency [19]

SCCc1cnccn1
inactive: Potency [2] | Potency [3] | outcome [4] | Potency [5] | outcome [6] | outcome [7] | Potency [8] | outcome [9] | outcome [10] | Potency [11] | outcome [12] | outcome [13] | Potency [15] | outcome [16] | Potency [17] | Potency [19]
active: Potency [18] 61.1 µM

CCCCCc1ccco1
active: Potency [2] 39.8 µM | Potency [5] 44.7 µM | Potency [20] 31.9 µM
inactive: Potency [1] | Potency [3] | outcome [4] | outcome [6] | outcome [7] | Potency [8] | outcome [9] | Potency [11] | outcome [12] | outcome [13] | outcome [14] | Potency [15] | outcome [16] | Potency [17] | Potency [19]

CCC(C)(C)C(=O)O
inactive: Potency [18] | Potency [1] | Potency [2] | outcome [4] | outcome [6] | outcome [7] | Potency [8] | outcome [9] | outcome [10] | Potency [11] | outcome [12] | outcome [13] | outcome [14] | Potency [15] | outcome [16] | Potency [17] | Potency [19] | Potency [20]

Nc1cccc2c(N)cccc12
active: Potency [5] 0.864 µM
inactive: Potency [1] | Potency [2] | Potency [3] | outcome [4] | outcome [6] | outcome [7] | Potency [8] | outcome [9] | outcome [10] | Potency [11] | outcome [12] | outcome [13] | outcome [14] | Potency [15] | outcome [16] | Potency [17] | Potency [19]

CN(C)CC/C=C1\c2ccccc2Sc2ccc(Cl)cc21
inactive: Potency [1] | Potency [3] | outcome [4] | outcome [6] | outcome [7] | Potency [8] | outcome [9] | outcome [10] | Potency [11] | outcome [12] | outcome [13] | outcome [14] | Potency [15] | outcome [16] | Potency [17] | Potency [19] | Potency [20]
active: Potency [18] 15 µM

CCN(Cc1cccc(S(=O)(=O)O)c1)c1ccc(C(=C2C=CC(=[N+](CC)Cc3cccc(S(=O)(=O)O)c3)C=C2)c2ccccc2S(=O)(=O)[O-])cc1
active: Potency [3] 15.4 µM
inactive: Potency [18] | Potency [1] | outcome [6] | outcome [7] | Potency [8] | outcome [9] | outcome [10] | Potency [11] | outcome [12] | outcome [13] | outcome [14] | Potency [15] | outcome [16] | Potency [17]

CCCCC[C@H](O)/C=C/[C@H]1[C@H](O)CC(=O)[C@@H]1C/C=C\CCCC(=O)O
inactive: Potency [1] | Potency [2] | Potency [3] | outcome [4] | Potency [5] | outcome [6] | outcome [7] | Potency [8] | outcome [9] | outcome [10] | Potency [11] | outcome [12] | outcome [13] | outcome [14] | Potency [15] | outcome [16] | Potency [17] | Potency [19]
